Outcome and AC50 data for nine molecules are collected here from PubChem BioAssay (EPA / NIEHS).

Molecules are shown by their SMILES. Values joined by “and” are separate entries in the source; they are usually repeats but may differ in a detail not shown here. Identical values can stand only once. Inconclusive results are not listed. Active and inactive are the calls of the source. How the source made its calls, unless noted: active means hit-call score of the fitted dose curve at least 0.9, where 1 is the maximum; inconclusive means response in the unintended direction; inactive means score below 0.9.

Assay [1] in a line: TOX21_p53_BLA_p2_viability: Viability Assessment in the Tox21 HCT-116 p53 Agonism Beta-lactamase Assay, Phase 2 (AID 2283591).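 Further: compound exposure lasted 16 h at 37 °C; actives lower the ATP signal meaning cytotoxicity.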 The method, boiled down: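 HCT116 p53-bla cells, 4000/well, dosed after 5 h plating (217-fold dilution of DMSO stocks) and incubated 16 h at 37C. Viability taken as cellular ATP by CellTiter-Glo luminescence after 30 min RT; signal loss marks cytotoxicity.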

Assay [2] concerns the target Cellular tumor antigen p53 (Homo sapiens) (UniProt P04637). Kind of assay: TOX21_p53_BLA_p2_ratio: Tox21 HCT-116 p53 Agonism Beta-lactamase Assay, Ratio, Phase 2 (AID 2283592). A digest of the protocol:
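HCT-116 cells with p53-responsive beta-lactamase reporter, 4000 cells/well, preincubated 5 h, then compound in DMSO (217-fold dilution) for 16 h at 37C. CCF4-AM substrate 2 h at room temperature; 460/530 nm emission ratio fitted upward versus DMSO.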

Assay [3] can be described thus: TOX21_p53_BLA_p3_viability: Viability Assessment in the Tox21 HCT-116 p53 Agonism Beta-lactamase Assay, Phase 3 (AID 2283593).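 Further: cells exposed to compound for 16 h before reading.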 A digest of the protocol:
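HCT116 cells, 4000/well, dosed 5 h after plating by pin transfer (217-fold dilution from DMSO stock) and incubated 16 h at 37C, 5% CO2. Viability read as ATP luminescence with CellTiter-Glo after 30 min at room temperature.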

For assay [4], the target named is Cellular tumor antigen p53 (Homo sapiens) (UniProt P04637). Briefly: TOX21_p53_BLA_p3_ratio: Tox21 HCT-116 p53 Agonism Beta-lactamase Assay, Ratio, Phase 3 (AID 2283596). The method, boiled down:
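HCT116 p53-bla cells (4000/well) given compound in DMSO (217-fold dilution) after 5 h, incubated 16 h at 37C. CCF4-AM substrate 2 h at room temperature; 460/530 nm emission ratio, gain fitted against DMSO.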

Assay [5] is described as follows: TOX21_p53_BLA_p4_viability: Viability Assessment in the Tox21 HCT-116 p53 Agonism Beta-lactamase Assay, Phase 4 (AID 2283597).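 Further: hits lower the luminescence signal meaning cytotoxicity.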 The method, boiled down:
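HCT-116 p53-bla cells, 4000/well, dosed after 5 h attachment and incubated 16 h at 37 °C, 5% CO2. Viability from CellTiter-Glo ATP luminescence after 30 min at room temperature, taken after the beta-lactamase read; loss of signal indicates cytotoxicity.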

Assay [6] has as its target Cellular tumor antigen p53 (Homo sapiens) (UniProt P04637). Briefly: TOX21_p53_BLA_p5_ratio: Tox21 HCT-116 p53 Agonism Beta-lactamase Assay, Ratio, Phase 5 (AID 2283599). The method, boiled down: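 HCT-116 p53-bla cells (4000/well) plated 5 h, dosed with compound (217-fold DMSO dilution) for 16 h at 37 C; CCF4-AM substrate 2 h at room temperature. Activity is the 460/530 nm emission ratio (405 nm excitation), fitted in gain-of-signal direction versus DMSO.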

Assay [7] is described as follows: TOX21_p53_BLA_p5_viability: Viability Assessment in the Tox21 HCT-116 p53 Agonism Beta-lactamase Assay, Phase 5 (AID 2283600). The method, boiled down: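 HCT-116 p53 beta-lactamase reporter cells, 4000/well, were exposed to compound (pin transfer, 217-fold dilution) for 16 hours at 37C. Cellular ATP was read by CellTiter-Glo luminescence after 30 min at room temperature.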

For assay [8], the target named is Cellular tumor antigen p53 (Homo sapiens) (UniProt P04637). Kind of assay: TOX21_p53_BLA_p4_ratio: Tox21 HCT-116 p53 Agonism Beta-lactamase Assay, Ratio, Phase 4 (AID 2283601). A digest of the protocol: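 HCT-116 p53 beta-lactamase reporter cells (4000/well) preincubated 5 h, then compound (217-fold dilution of DMSO stock) for 16 h at 37C. CCF4-AM substrate added 2 h at room temperature; 460/530 nm emission ratio fitted upward versus DMSO.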

Assay [9] in a line: CCTE_Harrill_HTTr_Viability_MCF7: CCTE's 6-hour Cell Viability Assessment for the High-Throughput Transcriptomics (HTTr) Platform, in MCF-7 cells cultured in DMEM + 10% fetal bovine serum, Harrill Lab (AID 2284010; active means hit-call score of the fitted dose curve at least 0.9, where 1 is the maximum; inactive means score below 0.9). A digest of the protocol: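 Viability measured through PI dye exclusion by high-content imaging at 6 h post-dosing.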
Assay [10] in a line: CCTE_Harrill_HTTr_Apoptosis_MCF7: CCTE's 6-hour Apoptosis Assessment for the High-Throughput Transcriptomics (HTTr) Platform, in MCF-7 cells cultured in DMEM + 10% fetal bovine serum, Harrill Lab (AID 2284011; active means hit-call score of the fitted dose curve at least 0.9, where 1 is the maximum; inactive means score below 0.9). The method, boiled down: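 MCF-7 cells in DMEM + 10% FBS exposed 6 h to chemicals over an eight-point dilution series. Caspase-3/7 activation imaged by high-content CellEvent Green staining; fitted bidirectionally versus DMSO.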

For the next assay, the target named is PGR (gene 5241) (UniProt P06401). Briefly: TOX21_PR_BLA_Followup_Antagonist_ratio: Tox21 HEK293 Progesterone Receptor (PR) Antagonism Beta-lactamase Follow-Up Assay, Ratio (AID 2283934). The method, boiled down: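 Antagonist mode used 1 nM R5020 (final) as agonist on a beta-lactamase reporter line in HEK293T cells. Activity was taken from the substrate cleavage ratio after 16 hr exposure.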

Assay [11] can be described thus: TOX21_PR_BLA_Followup_Agonist_viability: Viability Assessment in the Tox21 HEK293 Progesterone Receptor (PR) Agonism Beta-lactamase Follow-Up Assay (AID 2283935).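 Further: signal loss means lower viability so actives are cytotoxic.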 A digest of the protocol:
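Multiplexed viability counter-screen: ATP-coupled luciferase signal measured after 30 min at room temperature, following 16 hr compound treatment of PR-UAS-bla HEK293T cells grown in charcoal-stripped serum.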

A short description of assay [12]: TOX21_PR_BLA_Followup_Antagonist_viability: Viability Assessment in the Tox21 HEK293 Progesterone Receptor (PR) Antagonism Beta-lactamase Follow-Up Assay (AID 2283936).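 Further: hits lower the luminescence signal meaning cytotoxicity.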 A digest of the protocol: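 PR-UAS-bla HEK293T cells (3,000/well, 2% charcoal-stripped FBS) given compound plus R5020 agonist, 16 h at 37C. CellTiter-Glo added after bla read, 30 min at room temperature; luminescence loss indicates cytotoxicity.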

Assay [13] in a line: TOX21_PR_LUC_Followup_Agonist_viability: Viability Assessment in the Tox21 HEK293 Progesterone Receptor (PR) Agonism Luciferase Follow-Up Assay (AID 2283941).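 Further: loss of signal means cytotoxicity so actives lower viability.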 The method, boiled down:
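Luminescent ATP quantitation (CellTiter-Glo) serves as the read-out; a drop flags cytotoxic compounds. Cells are HEK293-PR-A-luc grown in 10% charcoal-stripped FBS, plated 3,000/well, and exposed to compound for 16 h.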

Another assay addresses THRA (gene 7067) (UniProt P10827). Briefly: TOX21_TRA_COA_Antagonist_Followup_ratio: Tox21 Thyroid Hormone Receptor alpha Antagonism through Coactivator Recruitment Follow-Up Assay, Ratio (AID 2283953). A digest of the protocol: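 This follow-up to the GH3 luciferase screen checks specificity in a cell-free format. It measures SRC-2 coactivator peptide binding to TRα LBD by TR-FRET and scores loss of ratio signal relative to DMSO.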

A short description of assay [14]: TOX21_TRB_BLA_Antagonist_Followup_viability: Viability Assessment in the Tox21 Thyroid Hormone Receptor beta Antagonism Beta-lactamase (BLA) Follow-Up Assay (AID 2283961). The method, boiled down:
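HEK293T cells with GAL4-human TRβ LBD and UAS-bla reporter, 3,000 cells/well in 2% charcoal-stripped FBS medium; 11-point concentrations in triplicate, 18 h at 37C. Viability from ATP by CellTiter-Glo luminescence, 30 min RT, same plates.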

The target in another assay is THRB (gene 7068) (UniProt P10828). Kind of assay: TOX21_TRB_COA_Antagonist_Followup_ratio: Tox21 Thyroid Hormone Receptor beta Antagonism through Coactivator Recruitment Follow-Up Assay, Ratio (AID 2283967). The method, boiled down: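 Cell-free TR-FRET: GST-TRb LBD (5.0 nM) with fluorescein-SRC-2 peptide (200 nM) and Tb anti-GST antibody (2 nM), 0.10% BSA. 520:495 nm emission ratio normalized to DMSO (0%) and T3 (100%).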

Assay [15] in a line: TOX21_TR_RXR_BLA_Antagonist_Followup_viability: Viability Assessment in the Tox21 Thyroid Hormone Receptor beta Retinoid X Receptor alpha (RXRa) Antagonism Beta-lactamase (BLA) Follow-Up Assay (AID 2283979). A digest of the protocol:
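RXRa-bla HEK293T cells (2,500/well, phenol red-free DMEM, 2% charcoal-stripped FBS) were attached 5 h, then exposed to compounds at 11 concentrations in triplicate for 16 h at 37C. Viability measured by CellTiter-Glo ATP luminescence, bidirectional fitting versus DMSO.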

Chain of THRB (gene 7068) (P10828 whole entry, looked up, the tested form may be a part): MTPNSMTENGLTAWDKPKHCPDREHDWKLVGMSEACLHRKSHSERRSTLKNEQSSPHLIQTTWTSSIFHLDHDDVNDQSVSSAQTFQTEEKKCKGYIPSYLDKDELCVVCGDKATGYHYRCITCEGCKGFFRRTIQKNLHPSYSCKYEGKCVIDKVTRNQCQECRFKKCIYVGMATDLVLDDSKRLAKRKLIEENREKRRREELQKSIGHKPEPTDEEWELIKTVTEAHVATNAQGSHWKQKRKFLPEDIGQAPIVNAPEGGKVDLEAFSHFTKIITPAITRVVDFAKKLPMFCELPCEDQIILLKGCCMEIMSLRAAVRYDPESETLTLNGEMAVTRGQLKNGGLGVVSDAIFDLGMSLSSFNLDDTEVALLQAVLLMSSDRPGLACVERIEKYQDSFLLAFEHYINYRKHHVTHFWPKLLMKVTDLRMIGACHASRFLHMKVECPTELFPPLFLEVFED
Chain of Cellular tumor antigen p53 (Homo sapiens) (P04637 whole entry, looked up): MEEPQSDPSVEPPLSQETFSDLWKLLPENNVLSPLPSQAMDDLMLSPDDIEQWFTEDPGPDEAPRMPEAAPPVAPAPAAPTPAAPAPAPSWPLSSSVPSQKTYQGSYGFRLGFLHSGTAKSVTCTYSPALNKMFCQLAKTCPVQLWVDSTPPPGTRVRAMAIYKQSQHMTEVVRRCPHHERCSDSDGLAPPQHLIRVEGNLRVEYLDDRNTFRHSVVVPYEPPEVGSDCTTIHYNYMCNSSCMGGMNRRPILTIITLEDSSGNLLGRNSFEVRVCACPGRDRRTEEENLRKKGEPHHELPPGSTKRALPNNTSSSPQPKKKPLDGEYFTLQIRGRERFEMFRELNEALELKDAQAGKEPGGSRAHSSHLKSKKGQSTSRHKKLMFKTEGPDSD
Chain of THRA (gene 7067) (P10827 whole entry, looked up, the tested form may be a part): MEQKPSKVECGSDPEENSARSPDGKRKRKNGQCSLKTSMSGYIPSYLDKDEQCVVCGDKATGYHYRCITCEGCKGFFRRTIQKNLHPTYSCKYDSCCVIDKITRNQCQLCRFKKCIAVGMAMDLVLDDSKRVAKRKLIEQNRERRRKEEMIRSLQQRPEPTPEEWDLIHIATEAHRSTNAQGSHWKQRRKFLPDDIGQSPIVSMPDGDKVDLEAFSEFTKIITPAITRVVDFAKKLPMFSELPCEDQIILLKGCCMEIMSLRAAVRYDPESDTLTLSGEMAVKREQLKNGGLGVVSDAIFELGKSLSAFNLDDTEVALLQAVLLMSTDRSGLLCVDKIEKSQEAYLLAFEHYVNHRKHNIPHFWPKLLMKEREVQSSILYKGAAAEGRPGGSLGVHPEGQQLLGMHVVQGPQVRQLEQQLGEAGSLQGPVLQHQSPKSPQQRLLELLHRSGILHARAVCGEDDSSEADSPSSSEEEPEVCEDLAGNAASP
Chain of PGR (gene 5241) (P06401 whole entry, looked up): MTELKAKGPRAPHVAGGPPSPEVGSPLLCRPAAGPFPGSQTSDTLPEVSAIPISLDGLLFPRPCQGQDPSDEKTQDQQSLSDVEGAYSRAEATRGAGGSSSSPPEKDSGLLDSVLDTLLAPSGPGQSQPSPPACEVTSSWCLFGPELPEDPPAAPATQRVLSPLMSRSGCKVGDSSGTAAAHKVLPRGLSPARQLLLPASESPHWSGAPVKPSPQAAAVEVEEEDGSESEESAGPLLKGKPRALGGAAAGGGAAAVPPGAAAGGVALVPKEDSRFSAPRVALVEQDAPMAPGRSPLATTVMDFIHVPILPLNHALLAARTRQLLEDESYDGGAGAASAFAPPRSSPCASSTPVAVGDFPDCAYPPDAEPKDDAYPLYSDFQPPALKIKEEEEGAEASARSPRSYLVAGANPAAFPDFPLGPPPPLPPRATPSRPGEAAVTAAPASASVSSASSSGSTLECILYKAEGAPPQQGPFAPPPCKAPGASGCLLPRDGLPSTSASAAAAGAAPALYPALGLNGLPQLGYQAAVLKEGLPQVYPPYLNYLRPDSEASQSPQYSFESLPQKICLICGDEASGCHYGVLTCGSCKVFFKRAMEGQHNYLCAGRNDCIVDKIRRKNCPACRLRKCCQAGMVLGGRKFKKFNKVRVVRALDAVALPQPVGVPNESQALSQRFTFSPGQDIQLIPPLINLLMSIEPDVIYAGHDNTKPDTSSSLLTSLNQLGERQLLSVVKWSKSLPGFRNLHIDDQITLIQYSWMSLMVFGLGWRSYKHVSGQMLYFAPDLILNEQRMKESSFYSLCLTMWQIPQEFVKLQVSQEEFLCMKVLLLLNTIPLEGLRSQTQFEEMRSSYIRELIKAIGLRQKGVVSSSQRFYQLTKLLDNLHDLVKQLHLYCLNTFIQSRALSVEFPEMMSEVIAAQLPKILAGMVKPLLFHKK

Regarding `CCCCC(=O)O[C@]1(C(=O)CO)[C@@H](C)C[C@H]2[C@@H]3CCC4=CC(=O)C=C[C@]4(C)[C@@]3(F)[C@@H](O)C[C@@]21C`, the outcome in [1], in assay [2], in assay [3], in assay [4], in assay [6] and in assay [7] was inactive. In addition, the result in assay [8], in assay [9] and in [10] was inactive. Moreover, the half-maximal activity concentration (AC50) (as a rule, the concentration giving half of the maximal activity seen) in assay [5] was 38.7 µM (active).

As to `CCC(=C(CC)c1ccc(O)cc1)c1ccc(O)cc1`, the AC50 was 38.3 µM (active) in assay [1]; 7.14 µM (active) in assay [2]; 7.64 µM (active) in assay [4]; 17.7 µM (active) in [6]; 7.47 µM (active) in assay [8]; 23.7 µM (active) with PGR (gene 5241). In addition, the molecule was called inactive in assay [3], in assay [5], in assay [7], in assay [11], in assay [12] and in assay [13].

With `C[C@]12C=CC(=O)C=C1[C@@H](F)C[C@@H]1[C@@H]2[C@@H](O)C[C@@]2(C)[C@H]1CC[C@]2(O)C(=O)CO`, the molecule was classed as inactive in assay [1], in assay [2], in assay [5], in [6], in assay [7] and in assay [8]. For the same molecule, the result (with PGR (gene 5241); in [12]; in assay [13]) was inactive. For the same molecule, the results for the AC50 in assay [3] and in assay [4] were 37.3 µM (active) and 43.5 µM (active), respectively.

Consider `NNc1nncc2ccccc12`, for which the molecule was called inactive in [1], in [2], in assay [3], in assay [4], in [5] and in assay [6]. Also, the result in assay [7], in assay [8], in assay [9] and in [10] was inactive.

As to `CO[C@H]1C[C@@H]2CC[C@@H](C)[C@@](O)(O2)C(=O)C(=O)N2CCCC[C@H]2C(=O)O[C@H]([C@H](C)C[C@@H]2CC[C@@H](OCCO)[C@H](OC)C2)CC(=O)[C@H](C)/C=C(\C)[C@@H](O)[C@@H](OC)C(=O)[C@H](C)C[C@H](C)\C=C/C=C/C=C/1C`, the AC50 in assay [1] is 19.2 µM (active); in [2] it was 17.9 µM (active); in assay [3], 27.4 µM (active); in assay [4], 40.2 µM (active); in assay [5], 21.9 µM (active); in [6], 21.9 µM (active). Moreover, the figures for the concentration at half-maximal activity (AC50) in assay [7] and in [8] were 20.6 µM (active) and 23 µM (active), respectively. In addition, the result (in the assay with THRA (gene 7067); in assay [14]; with THRB (gene 7068); in [15]) was inactive.

On to `C[n+]1c2cc(N)ccc2cc2ccc(N)cc21` (tested in a mixture with another compound), for which the outcome in assay [1], in [3], in [5], in [7] and in assay [14] was inactive. Moreover, the AC50 in assay [2] is 11.6 µM (active); in assay [4], 9.45 µM (active); in [6], 9.47 µM (active); in assay [8] it was 6.18 µM (active); in assay [15], 16.5 µM (active).

Regarding `Cc1nc2ccccc2n1Cc1ccc(Cl)cc1`, the outcome in assay [1], in [2], in [3], in assay [4], in assay [5] and in assay [6] was inactive. Also, the molecule was called inactive (in assay [7]; in [8]; in the assay with THRA (gene 7067); in assay [14]; with THRB (gene 7068); in [15]).

For `CCCCCCNC(=O)n1cc(F)c(=O)[nH]c1=O`, the half-maximal activity concentration (AC50) in [1] was 0.709 µM (active); in assay [2], 0.77 µM (active); in [3], 1.26 µM (active); in assay [4] it was 2.57 µM (active); in assay [5], 3.62 µM (active); in assay [6], 2.87 µM (active). Moreover, the figures for the AC50 in assay [7] and in [8] were 1.02 µM (active) and 2.24 µM (active), respectively. Moreover, the molecule was classed as inactive (in assay [14]; with THRB (gene 7068); in [15]).

For `Nc1c2ccccc2nc2ccccc12`, the result (in assay [1]; in assay [3]; in assay [5]; in [7]; with THRA (gene 7067); in assay [14]) was inactive. In addition, the outcome in the assay with THRB (gene 7068) was inactive. Also, the AC50 in [2] is 2.18 µM (active) and 2.99 µM (active); in assay [4], 5.09 µM (active) and 6.02 µM (active); in [6] it was 3.58 µM (active) and 3.94 µM (active); in assay [8], 2.28 µM (active) and 5.34 µM (active); in assay [15], 10.6 µM (active).
